From PubChem BioAssay (EPA / NIEHS)
Records with an inconclusive call do not appear. Active and inactive are the calls of the source. Rule for the calls, unless noted: active = hit-call score of the fitted dose curve at least 0.9, where 1 is the maximum; inactive = score below 0.9.

What was measured:
[1] = CCTE_Shafer_MEA_acute_spike_number: CCTE's Neural Acute Assay for Total Number of Spikes, Shafer Lab (AID 2284008);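 for AC50: curve fitted for decrease in spike count so AC50 reflects inhibitors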
Procedure, shortened: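 Cortical neurons from rat, matured to DIV 13 or 15 on microelectrode arrays, are recorded at 37 C before and during 40-min exposure to 0.03-40 uM compound. Wells need >/= 10 active electrodes.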

[2] = CCTE_Shafer_MEA_acute_burst_number: CCTE's Neural Acute Assay for Single-Electrode Bursts, Shafer Lab (AID 2284013)
Procedure, shortened: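 Spontaneous network activity of primary rat cortical neurons was recorded extracellularly on microelectrode arrays at 37 C, with 40-min periods before and during exposure to 0.03-40 uM compound on DIV 13 or 15.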

[3] = target: Nucleoli Translocation, AR (gene 367) (UniProt P10275); test: UPITT_HCI_U2OS_AR_TIF2_Nucleoli_Antagonist: University of Pittsburgh U2OS Androgen Receptor-Transcriptional Intermediary Factor 2 (AR-TIF2) Antagonism High Content Imaging Assay for Nucleoli Translocation (AID 2283997; active = hit-call score of the fitted dose curve at least 0.9, where 1 is the maximum)
Procedure, shortened: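 Measured quantity was AR-RFP fluorescence localized to nucleoli in engineered U2OS cells also bearing TIF2-GFP, acquired on automated high-content imagers. Primary testing used 20 uM compound; actives were confirmed in triplicate wells.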

[4] = target: Nucleoli Translocation, AR (gene 367) (UniProt P10275); test: UPITT_HCI_U2OS_AR_TIF2_Nucleoli_Agonist: University of Pittsburgh U2OS Androgen Receptor-Transcriptional Intermediary Factor 2 (AR-TIF2) Agonism High Content Imaging Assay for Nucleoli Translocation (AID 2283998; active = hit-call score of the fitted dose curve at least 0.9, where 1 is the maximum)
Procedure, shortened: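 Red-tagged human androgen receptor co-expressed with GFP-tagged TIF2 serves as the binding reporter. Primary testing used 20 uM final (0.2% DMSO); follow-up dose response covered 0.195 to 50 uM final (0.5% DMSO).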

[5] = target: Ratio of Nucleoli Translocation and Cytoplasm, AR (gene 367) (UniProt P10275); test: UPITT_HCI_U2OS_AR_TIF2_Nucleoli_Cytoplasm_Ratio_Antagonist: University of Pittsburgh U2OS Androgen Receptor-Transcriptional Intermediary Factor 2 (AR-TIF2) Antagonism High Content Imaging Assay for Ratio of Nucleoli Translocation and Cytoplasm (AID 2283999; active = hit-call score of the fitted dose curve at least 0.9, where 1 is the maximum;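 note: antagonists lower the DHT-driven ratio of nucleolar to cytoplasmic red signal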)
Procedure, shortened: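 U2OS cells co-expressing RFP-tagged human AR and GFP-tagged TIF2, antagonist mode with DHT as baseline. Nucleolar-to-cytoplasmic red fluorescence ratio imaged by high-content microscopy; final compound 20 uM (0.2% DMSO) primary, 0.195–50 uM (0.5% DMSO) concentration-response.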

[6] = target: Ratio of Nucleoli Translocation and Cytoplasm, AR (gene 367) (UniProt P10275); test: UPITT_HCI_U2OS_AR_TIF2_Nucleoli_Cytoplasm_Ratio_Agonist: University of Pittsburgh U2OS Androgen Receptor-Transcriptional Intermediary Factor 2 (AR-TIF2) Agonism High Content Imaging Assay for Ratio of Nucleoli Translocation and Cytoplasm (AID 2284000; active = hit-call score of the fitted dose curve at least 0.9, where 1 is the maximum;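 note: hits raise the red nucleolar to cytoplasm ratio above vehicle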)
Procedure, shortened: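 Read-out first: nucleolar-to-cytoplasm ratio of red (AR-RFP) signal, quantified by high-content imaging in U2OS cells co-expressing TIF2-GFP. Activity is scored as signal increase over DMSO. Single-point screening used 20 uM final (0.2% DMSO).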

[7] = CCTE_Harrill_HTTr_Viability_MCF7: CCTE's 6-hour Cell Viability Assessment for the High-Throughput Transcriptomics (HTTr) Platform, in MCF-7 cells cultured in DMEM + 10% fetal bovine serum, Harrill Lab (AID 2284010)
Procedure, shortened: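 MCF-7 cells in DMEM + 10% FBS, 384-well, exposed 6 h to an eight-point dilution series. Membrane integrity scored by high-content imaging of propidium iodide exclusion; bidirectional fit versus DMSO.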

[8] = CCTE_Harrill_HTTr_Apoptosis_MCF7: CCTE's 6-hour Apoptosis Assessment for the High-Throughput Transcriptomics (HTTr) Platform, in MCF-7 cells cultured in DMEM + 10% fetal bovine serum, Harrill Lab (AID 2284011)
Procedure, shortened: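 Cells are dosed with test chemicals at eight concentrations and imaged 6 hours later for caspase-3/7 activity using a green fluorogenic detection reagent. Activity is fitted in both directions against DMSO controls.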

DIO1 (gene 1733) = test: CCTE_GLTED_hDIO1: CCTE's human Deiodinase 1 (DIO1) Inhibition Assay, Great Lakes Toxicology and Ecology Division (GLTED) Lab (AID 2283987; active = hit-call score of the fitted dose curve at least 0.9, where 1 is the maximum;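 note: isolated human DIO1 enzyme in a cell-free setup rather than cells; enzyme activity read as free iodide liberated from substrate via Sandell-Kolthoff colorimetry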)
Procedure: CCTE_GLTED_hDIO1 is a cell-free, single-readout assay designed to test the inhibitory activity of chemicals toward human iodothyronine Deiodinase type 1 (DIO1) enzyme. Enzyme is incubated in presence of test chemical for 3 hours during which uninhibited enzyme liberates free iodide from substrate. Free iodide is measured in a second step using the Sandell-Kolthoff method.CCTE_GLTED_hDIO1 is the assay component measured from the CCTE_GLTED_hDIO1 assay. It is designed to make measurements of enzyme activity, a form of enzyme reporter, as detected with absorbance signals by spectrophotometry.Data from the assay component CCTE_GLTED_hDIO1 was analyzed into 1 assay endpoint. This assay endpoint, CCTE_GLTED_hDIO1, was analyzed in the positive analysis fitting direction relative to DMSO as the negative control and baseline of activity. Using a type of enzyme reporter, loss-of-signal activity can be used to understand changes in the enzymatic activity as they relate to the gene DIO1. Furthermore, this assay endpoint can be referred to as a primary readout, because the performed assay has only produced 1 assay endpoint. To generalize the intended target to other relatable targets, this assay endpoint is annotated to the 'deiodinase' intended target family, where the subfamily is 'deiodinase Type 1'.
[…] assay, developed at Great Lakes Toxicology and Ecology Division (GLTED) within the EPA's Center for Computational Toxicology and Exposure (CCTE), is designed to test the chemicals' ability to inhibit DIO1. Assay is based on iodide release measured by the Sandell-Kolthoff method and is run in 96-well plate format with assay plates run in triplicate (n=3). The method used for the deiodinase assay was largely based on Renko et al. (2012, 2015). These works describe the utilization of the SK reaction to measure deiodinase-liberated iodide in a 96-well-plate format. The SK reaction is based on the reduction of the yellow-colored cerium IV to the non-colored cerium III by arsenic, with the rate of this reaction increased in the presence of iodide in a concentration-dependent manner (Sandell and Kolthoff, 1937). Iodinated test chemicals can interfere as competitive inhibitors, or if the stock chemical has contaminating free-iodide present. Other chemicals, e.g.: nitrite, iron, and thiocyanate can interfere with the Sandell-Kolthoff reaction (see Sandell and Kolthoff, 1937).

[9] = CCTE_Harrill_HTTr_CellCount_MCF7: CCTE's Cell Proliferation Assessment for the High-Throughput Transcriptomics (HTTr) Platform, Harrill Lab (AID 2284012; active = hit-call score of the fitted dose curve at least 0.9, where 1 is the maximum;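 note: cells exposed to compound for six hours; intended direction is loss of nuclei count meaning fewer cells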)
Procedure, shortened: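 MCF7 cells exposed 6 hours to an eight-point dilution series; Hoechst-stained nuclei counted by high-content imaging. Bidirectional curve fitting against DMSO baseline.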

Ratio of Nucleoli Translocation and Cytoplasm, AR (gene 367), sequence (P10275 whole entry, looked up): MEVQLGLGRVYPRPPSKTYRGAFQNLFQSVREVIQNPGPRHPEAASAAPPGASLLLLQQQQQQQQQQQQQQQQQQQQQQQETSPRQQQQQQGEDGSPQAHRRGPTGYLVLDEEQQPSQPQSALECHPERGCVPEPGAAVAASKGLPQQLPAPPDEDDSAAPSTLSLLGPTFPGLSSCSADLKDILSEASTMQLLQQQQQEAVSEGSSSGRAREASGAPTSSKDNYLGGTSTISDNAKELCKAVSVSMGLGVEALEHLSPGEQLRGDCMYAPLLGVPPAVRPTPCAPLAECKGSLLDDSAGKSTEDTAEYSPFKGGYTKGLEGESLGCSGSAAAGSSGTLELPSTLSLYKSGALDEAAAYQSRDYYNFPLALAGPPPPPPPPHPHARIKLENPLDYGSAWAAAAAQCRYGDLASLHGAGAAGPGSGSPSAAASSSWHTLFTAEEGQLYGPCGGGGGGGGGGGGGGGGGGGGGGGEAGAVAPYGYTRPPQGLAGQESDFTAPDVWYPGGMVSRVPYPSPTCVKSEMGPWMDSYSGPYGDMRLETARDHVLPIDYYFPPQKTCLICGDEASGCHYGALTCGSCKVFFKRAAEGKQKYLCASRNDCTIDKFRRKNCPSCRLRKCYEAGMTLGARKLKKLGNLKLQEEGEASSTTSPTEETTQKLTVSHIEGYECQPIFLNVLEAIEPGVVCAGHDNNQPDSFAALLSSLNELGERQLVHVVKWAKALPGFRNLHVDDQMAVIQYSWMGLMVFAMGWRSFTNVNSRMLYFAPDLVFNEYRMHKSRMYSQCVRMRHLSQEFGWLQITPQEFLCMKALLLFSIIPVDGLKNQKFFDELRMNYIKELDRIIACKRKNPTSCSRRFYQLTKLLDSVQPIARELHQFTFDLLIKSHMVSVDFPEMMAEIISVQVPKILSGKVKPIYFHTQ
Nucleoli Translocation, AR (gene 367), sequence (P10275 whole entry, looked up): as above

Structure (SMILES): Oc1ccc(Cc2ccccc2O)cc1
- AC50 [1]: 0.00292 µM (active)
- AC50 [2]: 0.0236 µM (active)

Structure (SMILES): O=C(c1ccccc1)c1ccccc1
- outcome [3]: inactive
- outcome [4]: inactive
- outcome [5]: inactive
- outcome [6]: inactive
- outcome [7]: inactive
- outcome [8]: inactive

Structure (SMILES): Nc1ccn([C@@H]2O[C@H](CO)[C@@H](O)C2O)c(=O)n1 (stereo not given in full)
- outcome [7]: inactive
- outcome [8]: inactive

Structure (SMILES): Oc1c(Cl)cc(Cl)cc1Sc1cc(Cl)cc(Cl)c1O
- outcome [1]: inactive
- outcome [7]: inactive
- outcome [8]: inactive
- outcome [2]: inactive

Structure (SMILES): Cc1cc(Cc2cc(C)cc(C(C)(C)C)c2O)c(O)c(C(C)(C)C)c1
- outcome [7]: inactive
- outcome [8]: inactive

Structure (SMILES): O=c1cc(-c2ccccc2)oc2ccc3ccccc3c12
- outcome [7]: inactive
- outcome [8]: inactive

Structure (SMILES): CCCCCCCCCCCCOC(=O)c1cc(O)c(O)c(O)c1
- AC50 (DIO1 (gene 1733)): 53.4 µM (active)
- outcome [7]: inactive
- outcome [8]: inactive

Structure (SMILES): CCCCCCCCCCCCCCCCCC[N+](C)(C)Cc1ccccc1
- outcome [7]: inactive
- outcome [8]: inactive

Structure (SMILES): CCCCC=O
- outcome [1]: inactive
- outcome [7]: inactive
- outcome [8]: inactive
- outcome [2]: inactive

Structure (SMILES): CC(C)(C)c1ccc(CCC=O)cc1
- outcome [7]: inactive
- outcome [8]: inactive
- outcome [9]: inactive

Structure (SMILES): C=C(c1ccc(C(=O)O)cc1)c1cc2c(cc1C)C(C)(C)CCC2(C)C
- outcome [7]: inactive
- outcome [8]: inactive

Structure (SMILES): O=C(NO)c1ccccc1
- outcome [7]: inactive
- outcome [8]: inactive

Structure (SMILES): CC(C)(C)c1ccc(O)c(O)c1
- outcome [7]: inactive
- outcome [8]: inactive

Structure (SMILES): CCC(=O)O
- outcome [7]: inactive
- outcome [8]: inactive
- outcome [9]: inactive

Structure (SMILES): Cn1sccc1=O
- outcome [7]: inactive
- outcome [8]: inactive

Structure (SMILES): COC1=CC(=O)C[C@@H](C)[C@]12Oc1c(Cl)c(OC)cc(OC)c1C2=O
- outcome [7]: inactive
- outcome [8]: inactive
- outcome [9]: inactive

Structure (SMILES): C=CC(C)(CCC=C(C)C)OC(C)=O (stereo not given)
- outcome [7]: inactive
- outcome [8]: inactive

Structure (SMILES): CNNCc1ccc(C(=O)NC(C)C)cc1
- outcome [7]: inactive
- outcome [8]: inactive

Structure (SMILES): Cc1[nH]nc2c1N=C(c1ccccc1Cl)c1cc([N+](=O)[O-])ccc1N2
- outcome [7]: inactive
- outcome [8]: inactive

Structure (SMILES): CCCCCCCCCCCC[N+](C)(C)Cc1ccccc1
- AC50 [7]: 68.8 µM (active)
- AC50 [8]: 70.8 µM (active)
- AC50 [9]: 70.3 µM (active)

Structure (SMILES): O=C(O)c1cccc(C(=O)O)n1
- outcome [7]: inactive
- outcome [8]: inactive
